In PubChem BioAssay:

Biological target: Luciferin 4-monooxygenase (Photinus pyralis) (UniProt P08659)
Assay: firefly luciferase enzyme inhibitors, primary screen, biochemical, luminescence, purified enzyme, 2006 set (AID 1141);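 also: cell-free assay with purified firefly luciferase at 100 ng per well in PBS; test concentration not given here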
Conditions: SteadyGlo luminescence, 30 min, higher = more signal, called active from +8 up or from −8 down

Luciferin 4-monooxygenase (Photinus pyralis), sequence (P08659 whole entry, looked up): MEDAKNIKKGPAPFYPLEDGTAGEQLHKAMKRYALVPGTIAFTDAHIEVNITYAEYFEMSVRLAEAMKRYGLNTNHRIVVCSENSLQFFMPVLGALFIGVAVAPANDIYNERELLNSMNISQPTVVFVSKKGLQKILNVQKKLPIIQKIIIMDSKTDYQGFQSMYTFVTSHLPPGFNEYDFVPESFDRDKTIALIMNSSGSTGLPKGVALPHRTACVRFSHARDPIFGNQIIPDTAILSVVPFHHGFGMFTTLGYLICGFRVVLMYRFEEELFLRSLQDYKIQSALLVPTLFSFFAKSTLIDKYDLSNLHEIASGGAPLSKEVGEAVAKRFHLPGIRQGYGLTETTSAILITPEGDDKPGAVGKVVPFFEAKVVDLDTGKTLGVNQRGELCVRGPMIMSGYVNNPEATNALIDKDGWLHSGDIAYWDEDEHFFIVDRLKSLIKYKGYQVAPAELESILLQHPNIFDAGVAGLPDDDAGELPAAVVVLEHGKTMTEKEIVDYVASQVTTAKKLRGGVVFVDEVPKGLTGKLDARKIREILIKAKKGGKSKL

z-score, inactive:
C=CC[C@@]1(C(=O)NCc2ccccc2)N=C(c2ccc(OCCCO)cc2)O[C@@H]1c1ccccc1CN=[N+]=[N-] -0.876
C=CCN1C(=O)[C@]2(Cc3ccccc31)N=C(c1ccc(OCCCO)cc1)O[C@@H]2c1ccccc1 -1.39
CCCCC(=O)N(Cc1ccccc1F)[C@@H]1CC(C(=O)NCCO)=C[C@H](Oc2c(I)cc(CO)cc2OC)[C@H]1O 1.57
Cc1c(NC(=O)/C(C#N)=C/C=C/c2ccccc2)c(=O)n(-c2ccccc2)n1C -5.86
CC(C)(C)OC(=O)CC[C@]1(C(=O)NCC(O)CO)N=C(c2ccc(OCCCO)cc2)O[C@H]1c1ccccc1CN=[N+]=[N-] (some centres undefined) -0.718
CCCC[C@@H]1C[C@H]1[C@@H](NC(=O)c1ccco1)c1ccccc1 0.771
NC(=O)NCC#Cc1ccc2c(c1)[C@]1(C(=O)N2)[C@H](c2ccccc2OCCO)N2[C@H](c3ccccc3)[C@H](c3ccccc3)OC(=O)[C@H]2[C@@H]1C(=O)N1CCCCCCC1 -0.87
C=C(COC)C(=O)CC[C@H](OC(=O)c1cccnc1)c1ccccc1OCCO -2.36
C=C(C(=O)CC[C@@H](OC(=O)c1cccnc1)c1ccc(CO)o1)C(C)C -1.96
O=C1O[C@H](c2ccccc2)[C@H](c2ccccc2)N2[C@H]1[C@@H](C(=O)Nc1nc3ccccc3s1)[C@]1(C(=O)Nc3ccc(C#CC4=CCCCC4)cc31)[C@H]2c1ccc(OCCO)cc1 -3.28
COCCOC(=O)N1C(=O)[C@@]2(c3cc(C#Cc4ccc(OC)cc4)ccc31)[C@H](C(N)=O)[C@H]1C(=O)O[C@H](c3ccccc3)[C@H](c3ccccc3)N1[C@@H]2c1ccc(O)cc1 -0.245
CN1C(=O)C2C(C1=O)C1C=C(c3ccc(CO)cc3)C2C(C2CC2)N1Cc1sc2ccccc2c1Cl (centres undefined) -1.75
CC1CC/C=C\[C@H]2OC34C=CCN(Cn5nnc6ccccc65)C(=O)[C@H]3N(CCCO)C(=O)[C@@H]4C2C(=O)O1 (some centres undefined) 0.885
O=P(NCC1(CC2(c3ccccc3)CO2)CC1)(c1ccccc1)c1ccccc1 (centres undefined) 1.33
CCOC(=O)C1=CC[C@@H](c2ccccc2)N(S(=O)(=O)c2ccc(C)cc2)[C@H]1c1ccc(C#N)cc1 1.23
COc1cc(NN2C(C(O)c3ccccc3)C=CC3C(=O)N(c4ccccc4)C(=O)C32)cc(OC)c1OC (centres undefined) -2.13
Cn1c2c(c3ccccc31)C(=O)C1NC2C=CC1(C)C(=O)OCc1ccccc1 (centres undefined) 1.15
Cc1ccc(S[C@]2(C(=O)NCCN3CCOCC3)CC(=O)N(C3CCCCC3)[C@@H]2c2ccc(CO)cc2)cc1 -0.125
COCCOC(=O)N1C(=O)[C@@]2(c3cc(C#CC4=CCCCC4)ccc31)[C@H](c1ccc(OCCO)cc1)N1[C@H](c3ccccc3)[C@H](c3ccccc3)OC(=O)[C@H]1[C@@H]2C(=O)Nc1nc2ccccc2s1 -2.79
